In PubChem BioAssay (NCI):
This is part of a sample that, as a whole, favours compounds with a hit. Of some 83,000 tested, about 20% had one in any assay.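 Method: cells in 96-well plates; compound added at one concentration; 48 h incubation; percent growth measured; values under 10 scored active.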 Values without a mark were called inactive. Calls of active or inactive are those of the source.

Columns and labels:
Assay in all cases: NCI-60 one-dose screen, 48 h (100 = growth as untreated, 0 = no growth, -100 = all killed)
Settings in all cases: 10 µM unless noted
NCI-H23 lung = tested on: NCI-H23 lung
NCI-H226 lung = tested on: NCI-H226 lung
NCI-H322M lung = tested on: NCI-H322M lung
HOP-62 NSCLC = tested on: HOP-62 NSCLC
NCI-H460 lung = tested on: NCI-H460 lung
NCI-H522 lung = tested on: NCI-H522 lung
A549/ATCC NSCLC = tested on: A549/ATCC NSCLC
786-0 renal = tested on: 786-0 renal
COLO 205 colon = tested on: COLO 205 colon
DU-145 prostate = tested on: DU-145 prostate
K-562 leukemia = tested on: K-562 leukemia
MALME-3M melanoma = tested on: MALME-3M melanoma
MDA-MB-231 breast = tested on: MDA-MB-231 breast
RXF 393 renal = tested on: RXF 393 renal
SF-268 CNS = tested on: SF-268 CNS
SF-295 CNS = tested on: SF-295 CNS
SF-539 CNS = tested on: SF-539 CNS
UACC-257 melanoma = tested on: UACC-257 melanoma
M14 melanoma = tested on: M14 melanoma
HOP-92 NSCLC = tested on: HOP-92 NSCLC

| SMILES | growth (NCI-H23 lung) | growth (NCI-H226 lung) | growth (NCI-H322M lung) | growth (HOP-62 NSCLC) | growth (NCI-H460 lung) | growth (NCI-H522 lung) | growth (A549/ATCC NSCLC) | growth (786-0 renal) | growth (COLO 205 colon) | growth (DU-145 prostate) | growth (K-562 leukemia) | growth (MALME-3M melanoma) | growth (MDA-MB-231 breast) | growth (RXF 393 renal) | growth (SF-268 CNS) | growth (SF-295 CNS) | growth (SF-539 CNS) | growth (UACC-257 melanoma) | growth (M14 melanoma) | growth (HOP-92 NSCLC) [%] |
| --- | --- | --- | --- | --- | --- | --- | --- | --- | --- | --- | --- | --- | --- | --- | --- | --- | --- | --- | --- | --- |
| CCN(CC)CC(O)CNc1ccc(NCC2CO2)c2c1C(=O)c1ccccc1C2=O (stereo unspecified) | -43% (active) | 0.0591% (active) | -16.7% (active) | -34.9% (active) | -43.9% (active) | -74.1% (active) | 7.32% (active) | -21.7% (active) | -40.8% (active) | -19.1% (active) | -25.6% (active) | -44.4% (active) | -2.98% (active) | 4.29% (active) | -7.61% (active) | 20.4% | -39.4% (active) | -2.17% (active) | -63.1% (active) |  |
| OC(c1cc2ccc(C(F)(F)F)cc2c2cc(C(F)(F)F)ccc12)C1CCCCN1 (stereo unspecified) | -95.8% (active) | -71.4% (active) | -91.5% (active) | -100% (active) | -100% (active) | -87.7% (active) | -97% (active) | -85% (active) | -100% (active) | -99.3% (active) | -95% (active) | -72.6% (active) | -79.1% (active) | -79.6% (active) | -81.7% (active) | -96% (active) | -88.1% (active) | -86.4% (active) | -85.2% (active) |  |
| O=C(CBr)c1ccc(OC(=O)c2ccccc2)cc1 | 101% | 113% | 134% | 99.9% | 104% |  | 100% |  | 109% | 114% | 89% | 125% | 107% | 119% | 102% | 112% | 102% | 87.9% | 87.4% | 88 |
| CC12CCC(O)CC1=CCC1C2CCC2(C)C3=NN=CC3CC12 (stereo unspecified) | 101% | 105% | 118% | 101% | 125% | 105% | 104% | 112% | 112% | 122% | 61.1% | 98% | 103% | 102% | 105% |  | 106% | 103% | 99.7% |  |
| C=C(C(N)=O)C(N)C(=O)O (stereo unspecified) | 110% | 112% | 100% | 110% | 108% | 100% | 107% | 92.8% |  | 99.9% | 100% | 98% | 108% | 111% | 106% | 112% | 110% | 112% | 90.7% |  |
| COc1cc2c(c(OC)c1OC)-c1ccc(NCc3ccccc3)c(=O)cc1[C@@H](NC(C)=O)CC2 | 25.9% | -12.4% (active) | 50.1% | 26.9% | 4.14% (active) | -10.3% (active) | 14.5% | 21.9% | -82.4% (active) | 1.24% (active) | 2.48% (active) | 40.3% | -3.82% (active) | 51.8% | 25.3% | -36.2% (active) | 0.134% (active) | 63.4% | 13.6% |  |
| C/C(=N/NC(N)=S)c1ccc(C)cc1 | 95.4% | 83.5% | 106% | 87.8% | 100% | 94.5% | 87.6% | 101% | 99.1% | 100% | 58% | 102% | 97.4% | 97.4% | 98.7% | 93.3% | 100% | 89.2% | 82.7% |  |
| CCCCCCCCCCCC[n+]1ccc2ccccc2c1 | -33.4% (active) | 4.19% (active) | 17% | -33.2% (active) | -13.5% (active) | -39.2% (active) | 6.68% (active) | -62.8% (active) | -80.2% (active) | 8.38% (active) | -18.4% (active) |  | -18% (active) | -6.08% (active) | -72.7% (active) | -40.3% (active) | -47.8% (active) | -39.2% (active) | -84.2% (active) |  |
| NC(=S)N/N=C\c1nccc2c(C(F)(F)F)cccc12 | 13.4% | -0.105% (active) | 4.15% (active) | -5.75% (active) | 0.121% (active) | -30.5% (active) | 3.44% (active) | -24.7% (active) | 17.8% | 12% | 5.11% (active) | -10.4% (active) | 49.1% | 16% | 5.75% (active) | 7.98% (active) | 0.339% (active) | -23.9% (active) | -26.7% (active) |  |
| O=C(Nc1cccc(C(F)(F)F)c1)Oc1ccc(Cl)c2cccnc12 | 8.91% (active) | 86.3% | 101% | 76.8% | 10.4% | -77.1% (active) | -1.52% (active) | 88% | 89.6% | 39.6% | 16.2% | -2.66% (active) | 22.7% | 68.6% | 15.1% | 4.11% (active) | 50.9% | -60% (active) | 24.9% |  |
| CN(C)c1ccc(/C=C/c2cc[n+](C)c(/C=C/c3ccc(N(C)C)cc3)c2)cc1 | 10.5% | 34.1% | -9.9% (active) | 19.3% | 10.6% | -20.2% (active) | 14.5% | 22.6% | -68.7% (active) | 23% | 4.82% (active) | 1.82% (active) | 8.47% (active) | 28.3% | 24.2% | -3.21% (active) | 27.1% | -18.8% (active) | 14.4% |  |
| Oc1ccc(Cl)cc1Cc1cc(Cl)ccc1O | -12.5% (active) | 96.7% | 79.6% | 70.6% | 11.5% | 5.48% (active) | 61% | 75.5% | 110% | 38.2% | 21.1% | 16.3% | 23.3% | 50.4% | 22.5% | 41.3% |  | 41.6% | 25.2% |  |
| Cc1ccc(Nc2ccc(O)c3c2C(=O)c2c(O)ccc(Nc4ccc(C)cc4)c2C3=O)cc1 | 101% | 95.6% | 128% | 101% | 105% | 94.8% | 99.1% | 102% | 108% | 124% | 115% | 102% | 110% |  | 114% | 104% | 96.3% | 95% | 102% |  |
| CCNc1nnnn1CC | 107% | 102% | 105% | 110% | 106% | 106% | 113% |  | 109% | 109% | 109% | 116% | 103% | 106% | 106% | 103% | 103% | 116% | 104% |  |
| Nc1cc(-c2ccccc2)ccc1O | 101% | 112% | 87.2% | 122% | 102% | 96.3% | 65.7% | 97.8% | 110% | 103% | 59.2% | 121% | 82.7% | 30.3% | 78.2% | 134% | 105% | 120% | 103% |  |
| CCCCCC[C@@H](O)C/C=C\CCCCCCCC(=O)OCCOC | 101% | 101% | 104% | 88.9% | 107% |  | 94.3% |  | 115% | 116% | 137% |  | 90% | 110% | 106% | 131% | 106% | 100% |  | 79.2 |
| Cc1ccc(NC2=CC(=O)C(=O)c3ccccc32)cc1 | -31.2% (active) | -67.9% (active) | -12.5% (active) | -86.2% (active) | 5.26% (active) | 18.8% | -36.5% (active) | 34.8% | -68.5% (active) | -65.1% (active) | 16.4% | -76.5% (active) | 49% | 44.1% | 41% | -22.9% (active) | -20.4% (active) | -46.2% (active) | -63.5% (active) |  |
| Cc1c(O)ccc(SC#N)c1C | 98% | 109% | 117% | 100% | 99.5% |  | 108% |  | 96.9% | 115% | 104% | 129% | 84.9% | 112% | 87.1% | 129% | 94.2% | 107% | 97.4% | 92.2 |
